Counter-ions that a name gives are not always drawn. ± gives the uncertainty stated by the source.

The test system of the assay is Caenorhabditis elegans N2. Nature of the assay: food intake (mean delta OD600 / animal over 72 h) with 50 uM loxapine co-treatment (OD600 units per animal); higher = more food eaten (less suppression of loxapine-induced hyperphagia). As to conditions: first compound 33 µM, loxapine concentration 50 µM. The protocol: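 C. elegans N2 adults (FUDR-sterilised, day 1) in 96-well plates fed gamma-irradiated bacteria. Each library drug (MedChemExpress FDA-approved library) at 33 uM was combined with loxapine at 50 uM. Food intake was measured as bacterial clearance: the change in OD600 from day 1 to 72 h, normalised per animal (mean over 14-21 wells of about 10-12 worms). Drugs flagged for bacterial lysis or sickness were excluded by the authors.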
As for `FC(F)(F)C(Cl)Br` (stereo not given) [halothane] + CN1CCN(C2=Nc3ccccc3Oc3ccc(Cl)cc32)CC1 [loxapine], the food intake was 0.0227 ± 0.0031.
The result for `Nc1nc(/C(=C/CC(=O)O)C(=O)N[C@@H]2C(=O)N3C(C(=O)O)=CCS[C@H]23)cs1` [ceftibuten (dihydrate)] + CN1CCN(C2=Nc3ccccc3Oc3ccc(Cl)cc32)CC1 [loxapine] reads 0.0192 ± 0.0055; that for `C[C@]12CC[C@@H]3c4ccc(O)cc4CC[C@H]3[C@@H]1CC[C@@H]2OC(=O)CCC1CCCC1` [estradiol (cypionate)] + CN1CCN(C2=Nc3ccccc3Oc3ccc(Cl)cc32)CC1 [loxapine], 0.0224 ± 0.0087; that for `CC(=O)Nc1ncc([N+](=O)[O-])s1` [nithiamide] + CN1CCN(C2=Nc3ccccc3Oc3ccc(Cl)cc32)CC1 [loxapine], 0.0244 ± 0.0027.
The result for `CC(C)NCC(O)COc1ccc(CCOCC2CC2)cc1` (stereo not given) [betaxolol (hydrochloride)] + CN1CCN(C2=Nc3ccccc3Oc3ccc(Cl)cc32)CC1 [loxapine] reads 0.025 ± 0.003; that for `[F-].[Na+]` [sodium fluoride] + CN1CCN(C2=Nc3ccccc3Oc3ccc(Cl)cc32)CC1 [loxapine], 0.0241 ± 0.0018; that for `Nc1ccc(O)c(C(=O)O)c1` [5-Aminosalicylic acid] + CN1CCN(C2=Nc3ccccc3Oc3ccc(Cl)cc32)CC1 [loxapine], 0.0212 ± 0.0048.
In the case of `CCCS(=O)(=O)Nc1ccc(F)c(C(=O)c2c[nH]c3ncc(-c4ccc(Cl)cc4)cc23)c1F` [vemurafenib] + CN1CCN(C2=Nc3ccccc3Oc3ccc(Cl)cc32)CC1 [loxapine] it was 0.012 ± 0.0047; in that of `CC(C)[C@H](N)C(=O)OCCOCn1cnc2c(=O)nc(N)[nH]c21` [valacyclovir (hydrochloride)] + CN1CCN(C2=Nc3ccccc3Oc3ccc(Cl)cc32)CC1 [loxapine], 0.0213 ± 0.0096; in that of `O=C(O)CCNC(=O)c1ccccc1` [betamipron] + CN1CCN(C2=Nc3ccccc3Oc3ccc(Cl)cc32)CC1 [loxapine], 0.0228 ± 0.0023.
For the molecule `CC[C@H]1OC(=O)C[C@@H](O)[C@H](C)[C@@H](O[C@@H]2O[C@H](C)[C@@H](O[C@H]3C[C@@](C)(O)[C@@H](O)[C@H](C)O3)[C@H](N(C)C)[C@H]2O)[C@@H](CC=O)C[C@@H](C)C(=O)/C=C/C(C)=C/[C@@H]1CO[C@@H]1O[C@H](C)[C@@H](O)[C@@H](OC)[C@H]1OC` [Tylosin (tartrate)] + CN1CCN(C2=Nc3ccccc3Oc3ccc(Cl)cc32)CC1 [loxapine], the food intake was 0.021 ± 0.0039.
Regarding `O=C(O)C1=C(CSc2nnnn2CS(=O)(=O)O)CS[C@@H]2[C@H](NC(=O)[C@H](O)c3ccccc3)C(=O)N12` [cefonicid (sodium)] + CN1CCN(C2=Nc3ccccc3Oc3ccc(Cl)cc32)CC1 [loxapine], the food intake stood at 0.0217 ± 0.018.
The result for `CC1(C)O[C@@H]2C[C@H]3[C@@H]4CCC5=CC(=O)C=C[C@]5(C)[C@@]4(F)[C@@H](O)C[C@]3(C)[C@]2(C(=O)CO)O1` [triamcinolone (acetonide)] + CN1CCN(C2=Nc3ccccc3Oc3ccc(Cl)cc32)CC1 [loxapine] reads 0.0224 ± 0.0033; that for `O=P(O)(O)C(O)(Cn1ccnc1)P(=O)(O)O` [Zoledronic acid (monohydrate)] + CN1CCN(C2=Nc3ccccc3Oc3ccc(Cl)cc32)CC1 [loxapine], 0.0237 ± 0.003.
In the case of `O=C1CCc2cc(OCCCCc3nnnn3C3CCCCC3)ccc2N1` [cilostazol] + CN1CCN(C2=Nc3ccccc3Oc3ccc(Cl)cc32)CC1 [loxapine] it was 0.0227 ± 0.0031; in that of `CN1CCC[C@H]1c1cccnc1` [L-nicotine] + CN1CCN(C2=Nc3ccccc3Oc3ccc(Cl)cc32)CC1 [loxapine], 0.0212 ± 0.0058.
The result for `NC(=O)c1cnccn1` [pyrazinamide] + CN1CCN(C2=Nc3ccccc3Oc3ccc(Cl)cc32)CC1 [loxapine] reads 0.0222 ± 0.0034.
As to `CO/N=C1\CN(c2nc3c(cc2F)c(=O)c(C(=O)O)cn3C2CC2)CC1CN` (stereo not given) [gemifloxacin (mesylate)] + CN1CCN(C2=Nc3ccccc3Oc3ccc(Cl)cc32)CC1 [loxapine], the food intake came to 0.023 ± 0.0032.
The result for `C[N+]1(C)CCC(=C(c2ccccc2)c2ccccc2)CC1` [diphenmanil (methylsulfate)] + CN1CCN(C2=Nc3ccccc3Oc3ccc(Cl)cc32)CC1 [loxapine] reads 0.0235 ± 0.0021; that for `CC1(C)[C@H](C(=O)O)N2C(=O)C[C@H]2S1(=O)=O` [sulbactam] + CN1CCN(C2=Nc3ccccc3Oc3ccc(Cl)cc32)CC1 [loxapine], 0.0225 ± 0.0027.
In the case of `Cc1nc(C)c(Cl)c(O)c1Cl` [clopidol] + CN1CCN(C2=Nc3ccccc3Oc3ccc(Cl)cc32)CC1 [loxapine] it was 0.0241 ± 0.0032; in that of `O=c1[nH]c(=O)n([C@H]2C[C@H](O)[C@@H](CO)O2)cc1I` [idoxuridine] + CN1CCN(C2=Nc3ccccc3Oc3ccc(Cl)cc32)CC1 [loxapine], 0.0176 ± 0.0026; in that of `CCCC(=O)Nc1ncnc2c1ncn2[C@@H]1O[C@@H]2COP(=O)(O)O[C@H]2[C@H]1OC(=O)CCC` [bucladesine (calcium salt)] + CN1CCN(C2=Nc3ccccc3Oc3ccc(Cl)cc32)CC1 [loxapine], 0.022 ± 0.0033.
In the case of `Nc1nccs1` [aminothiazole] + CN1CCN(C2=Nc3ccccc3Oc3ccc(Cl)cc32)CC1 [loxapine] it was 0.0243 ± 0.0035; in that of `N=C(N)c1ccc(OCCCCCOc2ccc(C(=N)N)cc2)cc1` [pentamidine (isethionate)] + CN1CCN(C2=Nc3ccccc3Oc3ccc(Cl)cc32)CC1 [loxapine], 0.0232 ± 0.0025.
`OCCN1C[C@H](O)[C@@H](O)[C@H](O)[C@H]1CO` [miglitol] + CN1CCN(C2=Nc3ccccc3Oc3ccc(Cl)cc32)CC1 [loxapine]: the food intake stood at 0.0214 ± 0.005.
As to `CN1C2=CC(=O)/C(=N\NC(N)=O)C=C2CC1S(=O)(=O)O` (stereo not given) [carbazochrome (sodium sulfonate)] + CN1CCN(C2=Nc3ccccc3Oc3ccc(Cl)cc32)CC1 [loxapine], the food intake amounted to 0.0296 ± 0.0057.
The result for `c1ccc(C2CN3CCSC3=N2)cc1` (stereo not given) [tetramisole (hydrochloride)] + CN1CCN(C2=Nc3ccccc3Oc3ccc(Cl)cc32)CC1 [loxapine] reads 0.0209 ± 0.0029; that for `C[C@H](Cn1cnc2c(N)ncnc21)OCP(=O)(O)O` [tenofovir] + CN1CCN(C2=Nc3ccccc3Oc3ccc(Cl)cc32)CC1 [loxapine], 0.0219 ± 0.0044.
In the case of `CCOC(N)=O` [urethane] + CN1CCN(C2=Nc3ccccc3Oc3ccc(Cl)cc32)CC1 [loxapine] it was 0.0215 ± 0.0029; in that of `O=C1N=C(O)NC1(c1ccccc1)c1ccccc1` [phenytoin (sodium)] + CN1CCN(C2=Nc3ccccc3Oc3ccc(Cl)cc32)CC1 [loxapine], 0.0233 ± 0.0031.
In the case of `CO/N=C(\C(=O)N[C@@H]1C(=O)N2C(C(=O)O)=C(CSC(=O)c3ccco3)CS[C@H]12)c1csc(N)n1` [ceftiofur (sodium)] + CN1CCN(C2=Nc3ccccc3Oc3ccc(Cl)cc32)CC1 [loxapine] it was 0.0225 ± 0.0037; in that of `O=C(c1ccccc1)c1ccc2n1CCC2C(=O)O` (stereo not given) [ketorolac (romethamine salt)] + CN1CCN(C2=Nc3ccccc3Oc3ccc(Cl)cc32)CC1 [loxapine], 0.0225 ± 0.0034.
For `O=C(O)COC(=O)Cc1ccccc1Nc1c(Cl)cccc1Cl` [aceclofenac] + CN1CCN(C2=Nc3ccccc3Oc3ccc(Cl)cc32)CC1 [loxapine], the food intake is 0.0221 ± 0.0083.
Turning to `CC(C)(C)C(=O)C(Oc1ccc(Cl)cc1)n1ccnc1` (stereo not given) [climbazole] + CN1CCN(C2=Nc3ccccc3Oc3ccc(Cl)cc32)CC1 [loxapine], the food intake amounted to 0.0235 ± 0.012.
As to `CN1CC(=O)N2[C@H](c3ccc4c(c3)OCO4)c3[nH]c4ccccc4c3C[C@@H]2C1=O` [tadalafil] + CN1CCN(C2=Nc3ccccc3Oc3ccc(Cl)cc32)CC1 [loxapine], the food intake turned out to be 0.0236 ± 0.0034.
Regarding `C[N+](C)(C)CCCCCC[N+](C)(C)C` [hexamethonium (bromide)] + CN1CCN(C2=Nc3ccccc3Oc3ccc(Cl)cc32)CC1 [loxapine], the food intake is 0.0215 ± 0.0099.
In the case of `O=C1CC2(CCCC2)CC(=O)N1CCCCN1CCN(c2ncccn2)CC1` [buspirone (hydrochloride)] + CN1CCN(C2=Nc3ccccc3Oc3ccc(Cl)cc32)CC1 [loxapine] it was 0.0245 ± 0.0044; in that of `CC[C@@H]([C@H](C)O)n1ncn(-c2ccc(N3CCN(c4ccc(OC[C@@H]5CO[C@@](Cn6cncn6)(c6ccc(F)cc6F)C5)cc4)CC3)cc2)c1=O` [Posaconazole] + CN1CCN(C2=Nc3ccccc3Oc3ccc(Cl)cc32)CC1 [loxapine], 0.023 ± 0.0056; in that of `CN(C)[C@@H]1C(O)=C(C(N)=O)C(=O)[C@@]2(O)C(O)=C3C(=O)c4c(O)ccc(Cl)c4[C@@H](O)[C@H]3C[C@@H]12` [demeclocycline (hydrochloride)] + CN1CCN(C2=Nc3ccccc3Oc3ccc(Cl)cc32)CC1 [loxapine], 0.0207 ± 0.0035.

Source of the values: the supplement of paper PMC6288085.
